beta cell repl = induces beta-cell replication in MIN6 cells. proliferation, % at 10 µM. MIN6 cells proliferation, ATPlite luminescence, 48 h; cells starved in 0.2% serum; 100% = growth in 10% serum. 330,000 tested, 0.29% active. AID 2380;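 active means compounds whose signal lies at least 3.5 SD above the mean of all wells on their plate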;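 further: 0% = DMSO-treated cells in low-serum medium and 100% = 10% serum control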
iPSC survival up = hiPSC single-cell survival enhancement; ATPlite luminescence; 100% = ROCK inhibitor wells, 0% = DMSO; survival enhancement, % at 20 µM; 360,000 tested, 0.044% active; AID 602274; in the data active means survival enhancement above about 18%;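 further: cells exposed to compounds for 16 hours before the ATP read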
H9c2 protect = myocardial damage modulation in H9c2 cells; 360,000 tested, 0.63% active; H9c2 cardiomyocytes, H2O2 injury protection, ATPLite, 2 h; AID 588492; protection from H2O2 cell death, % at 20 µM;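 active means compounds giving at least 50% protection of heart cells from peroxide-induced death in the single-dose screen, raw or plate-pattern-corrected value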;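 further: 0% = DMSO wells with peroxide and 100% = DMSO wells without peroxide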
ABCB6 inh MLPCN = inhibitors of human ABC transporter ABCB6; K562-ABCB6 porphyrin accumulation, flow cytometry, 1 h; hits give low values; Q9NP58; 360,000 tested, 0.19% active; fluorescence ratio to DMSO, % at 10 µM;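 active means fluorescence ratio to DMSO below 75%, the collection mean minus 3 SD; inconclusive means too few cells collected in the well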;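 further: signal is porphyrin accumulated inside mitochondria; 100% equals median channel fluorescence of DMSO control wells; lower ratio means ABCB6 inhibition with less porphyrin fluorescence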
Target sequence (Q9NP58 whole entry, looked up): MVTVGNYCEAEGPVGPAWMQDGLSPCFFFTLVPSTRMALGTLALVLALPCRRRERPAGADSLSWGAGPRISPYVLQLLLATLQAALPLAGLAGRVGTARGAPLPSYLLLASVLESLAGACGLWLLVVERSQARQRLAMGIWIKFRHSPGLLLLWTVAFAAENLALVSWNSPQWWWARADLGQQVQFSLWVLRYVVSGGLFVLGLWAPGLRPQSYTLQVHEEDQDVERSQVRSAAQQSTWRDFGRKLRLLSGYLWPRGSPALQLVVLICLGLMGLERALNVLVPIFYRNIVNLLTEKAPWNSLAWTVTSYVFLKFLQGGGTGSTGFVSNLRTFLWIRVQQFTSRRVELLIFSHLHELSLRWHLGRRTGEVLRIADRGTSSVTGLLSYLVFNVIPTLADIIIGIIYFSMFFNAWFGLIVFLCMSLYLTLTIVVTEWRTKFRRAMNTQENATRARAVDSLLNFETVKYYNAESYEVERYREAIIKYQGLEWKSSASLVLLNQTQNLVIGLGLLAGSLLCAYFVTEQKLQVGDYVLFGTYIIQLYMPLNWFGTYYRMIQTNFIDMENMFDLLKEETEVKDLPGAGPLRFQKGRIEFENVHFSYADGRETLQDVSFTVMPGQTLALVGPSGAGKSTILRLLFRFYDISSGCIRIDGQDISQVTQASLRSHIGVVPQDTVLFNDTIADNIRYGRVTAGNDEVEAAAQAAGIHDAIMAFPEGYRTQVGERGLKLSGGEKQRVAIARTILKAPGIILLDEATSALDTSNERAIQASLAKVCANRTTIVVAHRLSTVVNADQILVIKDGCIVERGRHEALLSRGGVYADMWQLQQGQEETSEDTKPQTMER
Myeloid diff MLP = compounds promoting myeloid differentiation; ER-HoxA9 myeloid progenitors, lysozyme-GFP differentiation, flow cytometry; calls only at 10 µM; 360,000 tested, 1% active; AID 624256;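 active means normalized GFP-positive differentiation at or above the plate's own cutoff, the solvent-only control mean plus 3 SD; inconclusive means no clear call, values can overlap the other calls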;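 further: cells exposed to compound for four days before flow analysis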
Starred values were filed as active, the others as inactive; i = inactive; ? = inconclusive; nt = no result given; + = active, no number. Shown are actives, neighbours in structure and some others; about 2.2% of the full set was active somewhere.

SMILES	beta cell repl	iPSC survival up	H9c2 protect	ABCB6 inh MLPCN	Myeloid diff MLP
Cc1coc2c1c(C)cc1oc(=O)c(CC(=O)N[C@H](C(=O)O)C(C)C)c(C)c12	-2	0	3	99	i
C#CCOCCOCCOCCNc1nc(N2CCN(C(=O)C([C@@H](C)O)n3cc([C@@H](N)CCCCN)nn3)CC2)nc(N2CCN(C(=O)[C@H](CCC(=O)O)n3cc([C@@H](N)[C@H](C)CC)nn3)CC2)n1 (some centres undefined)	1	0	-3	96	+
CCCOc1ccc(/C=C2\SC(N)=NC2=O)cc1OC	-1	0	-3	96	i
Cc1sc2ncnc(N/N=C/c3ccccc3O)c2c1C	nt	-1	54*	100	?
Brc1ccc(C2=CC(c3cccs3)n3ncnc3N2)cc1 (centres undefined)	-4	2	40	96	+
CCn1ncc(C2=NOC(C(=O)NCC(C)C)C2)c1C (centres undefined)	0	0	0	98	i
CCN1C(=O)/C(=C2\C=Cc3ccccc3N2CC)SC1=S	5	-2	-9	100	i
CC(Sc1nnnn1-c1ccc(O)cc1)c1nc2ccccc2c(=O)[nH]1 (centres undefined)	-2	2	11	95	i
Cc1ccc(/C=C2/C(=O)N=C(N)N2C)s1	0	1	2	96	+
Cc1cc(NC(=O)C(C)SCC(=O)Nc2nnc(CC(C)C)s2)no1 (centres undefined)	2	0	0	93	nt
Cn1c(=O)c(/C=C/c2ccc(F)cc2)nc2ccccc21	nt	0	18	100	i
CCOC(=O)c1c(C)[nH]c(C(=O)/C(C#N)=C/c2ccc(OC)c(OC)c2)c1C	-4	-4	10	120	+
O=c1cc(-c2ccccc2)cc(-c2ccccc2)n1O	-4	10	63*	106	i
O=C(NCCOC(=O)c1ccc([N+](=O)[O-])cc1)c1cccnc1	-2	-1	-2	96	i
COc1cc(NS(=O)(=O)c2ccc(NC(=S)NC(=O)c3sc4ccccc4c3Cl)cc2)nc(OC)n1	nt	2	0	96	i
Cc1cc(=O)n2[nH]c(SCc3ccc(Cl)cc3)nc2n1	-2	0	-11	98	i
COCCN1Cc2cccc(C(=O)Nc3cccc(-c4nc5ccccc5[nH]4)c3)c2C1=O	-5	0	54*	100	i
C[C@@H]1CN([C@@H](C)CO)C(=O)CCCn2nncc2CO[C@H]1CN(C)S(=O)(=O)c1ccc(Cl)cc1	nt	1	3	99	i
CCC(Sc1ccc2nnc(-c3cccnc3)n2n1)C(=O)O (centres undefined)	-3	23*	12	92	i
CCC(=O)OCC(=O)Nc1cc(C)c(C)cc1[N+](=O)[O-]	0	0	4	103	i
Cc1cc(C)cc(N(CCC#N)C(=O)COC(=O)Cn2[nH]c(=O)c3ccccc3c2=O)c1	-2	-1	77*	101	i
CN(C)S(=O)(=O)N1CCC(Oc2ccc(C(=O)N3CCCCCC3)cc2)CC1	nt	2	-8	100	+
N#CCc1ccc(C(=O)c2ccccc2F)s1	1	1	0	91	+
CNC(=O)c1cccc(NC(=O)c2cc(-c3ccccc3)nc3c2cnn3C(C)C)c1	-7	-2	59*	87	i
CCN(CC)CCn1c(=S)[nH]c2ccc(Cl)cc2c1=O	1	-2	5	105	i
SMILES	beta cell repl	iPSC survival up	H9c2 protect	ABCB6 inh MLPCN	Myeloid diff MLP
O=C1NC(Cc2ccc(O)cc2)c2nc3ccc(F)cc3c(=O)n2-c2cc3ccccc3cc21 (centres undefined)	nt	-2	95*	109	i
Cn1c(N2CCOCC2)c(/C=N/OC(=O)c2cccnc2Cl)c2ccccc21	nt	-1	2	98	i
Cc1ccc(S(=O)(=O)/N=c2\scc(C)n2C)cc1	-2	2	7	97	i
COc1ccc(Nc2nc(C(=O)N3CCc4cc(OC)c(OC)cc4C3)cs2)cc1	-2	0	74*	95	i
COc1ccc(CCNC(=O)c2cc(C(=O)c3cc(C)ccc3O)cn(CCc3ccc(OC)cc3)c2=O)cc1	0	2	65*	88	i
CCC(C)Nc1nc2c(C)cccn2c(=O)c1C=Nc1ccc(OC)cc1 (centres undefined)	-4	-1	-12	95	i
CCN(CC(=O)Nc1ccccc1OC)CC(=O)Nc1ccccc1-c1ccccc1	0	0	3	106	i
COc1ccc(N(CC(=O)NC2CCCC2)C(=O)Cn2nnc(-c3ccc(F)cc3)n2)cc1OC	-1	-1	9	107	i
CCc1cc2cccc(C)c2nc1SCC(=O)N1CCN(C(=O)c2ccco2)CC1	-4	4	59*	96	i
NC(=O)CC(NC(=O)Cc1ccc(Br)cc1)c1ccc(NC2CCCCCC2)c([N+](=O)[O-])c1 (centres undefined)	-8	-3	-2	100	i
CCC(=O)Nc1cccc(-c2nnc(-c3cccc(NC(=O)CC)c3)o2)c1	-2	1	85*	99	i
CCN1C(c2ccccc2)=C(c2ccccc2)S/C1=C/C=C1\SC(=S)N(C)C1=O	nt	0	-9	190	+
O=C(Nc1nc(-c2ccccn2)cs1)Nc1ccc(F)cc1F	-4	0	46	98	?
N#C/C(=C/C1=C(N2CCOCC2)C(=C/c2ccccc2)/CC1)C(=O)Nc1ccccc1F	nt	-1	5	i	+
CC(=O)Nc1ccc(-c2ccnc3c2CC(C(=O)Nc2cccc(Oc4ccccc4)c2)O3)cc1 (centres undefined)	nt	-2	3	96	i
CCOC(=O)c1c(C)oc2c1c1c(c3ccccc32)OCN(Cc2ccccn2)C1	-6	4	54*	101	i
CN(C)S(=O)(=O)c1ccc2c(c1)/C(=C/c1cc3c([nH]1)CCCC3)C(=O)N2	-6	-4	-16	439	+
COc1c(C)cc(Br)cc1C(=O)Nc1cccc(-c2nc3ncccc3o2)c1	-3	2	115*	95	?
COc1ccc(CNC(=O)CSc2ncn[nH]2)cc1OC	1	0	3	107	+
COc1cccc2cc(-c3nc4ccccc4o3)c(=O)oc12	-1	0	4	93	+
O=C(O)c1cccc2sc3cc(Cl)ccc3c(=O)c12	0	0	3	100	i
COCCN=C1N[C@@H](c2ccc(Br)cc2)C(C(=O)OC)=C(C)N1Cc1ccccc1	-9	-2	18	97	+
COc1ccc(CNC(=O)Cn2cnc3c(OCc4ccccc4)ncnc32)cc1	-1	2	8	97	i
C#CCOCCOCCOCCNc1nc(N2CCN(C(=O)[C@H](CCCN=C(N)N)n3cc(C(N)[C@@H](C)CC)nn3)CC2)nc(N2CCN(C(=O)[C@H](CCC(=O)O)n3cc([C@@H](N)CC(N)=O)nn3)CC2)n1 (some centres undefined)	-1	2	0	100	+
Cc1ccc(OCC(=O)Nc2ccc3c4c(cccc24)CC3)c(C)c1	-3	1	-26	113	+
